# A selection: hits, their analogues and other compounds. The true share with any hit is near 4.6%.
# UCHL1 block: blocks human UCHL1 ubiquitin-rhodamine cleavage; P09936; purified UCHL1, Ub-rhodamine cleavage fluorescence; inhibition, % at 20 µM; hit rate 0.2% among 47,000; AID 1645859
# Target sequence (P09936 whole entry, looked up): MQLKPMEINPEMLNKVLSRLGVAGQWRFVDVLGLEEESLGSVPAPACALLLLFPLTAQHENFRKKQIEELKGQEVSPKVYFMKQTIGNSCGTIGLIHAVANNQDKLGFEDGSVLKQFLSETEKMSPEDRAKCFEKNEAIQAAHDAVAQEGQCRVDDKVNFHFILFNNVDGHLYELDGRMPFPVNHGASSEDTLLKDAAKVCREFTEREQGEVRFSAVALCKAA
# USP10 block: inhibitors of human USP10 deubiquitinase; Q14694; purified USP10, Ub-rhodamine fluorescence, 60 min; inhibition, % at 20 µM; hit rate 1.1% among 47,000
# USP7 block: human USP7 deubiquitinase inhibition | inhibition, % at 20 µM | hit rate 0.3% among 47,000 | purified USP7, Ub-rhodamine cleavage fluorescence | Q93009
# USP8 inh: inhibitors of human USP8 deubiquitinase; AID 1645853; P40818; purified USP8, Ub-rhodamine cleavage fluorescence, 30 min; inhibition, % at 20 µM; hit rate 4.2% among 47,000
# Starred values were filed as active, the others as inactive; . = not tested or not shown. No stated cut-off is given here; in the data, active means inhibition above about 30%; inactive means the rest.
SMILES,UCHL1 block,USP10 block,USP7 block,USP8 inh
N#Cc1cccc(CN2CC[C@H](c3nnc(-c4cccnc4)o3)C2)c1,3,2,-1,54*
O=C(Cc1nnc2c(-c3nc(C4CC4)no3)cccn12)N1CCCCCC1,-5,-3,-5,43*
COc1ccc(C2(C(=O)N(C)c3nc4c(s3)CCc3occc3-4)CC2)cc1,2,3,-20,-165
O=C(Cn1c(=O)[nH]c2c(-c3ccccc3F)c[nH]c2c1=O)NC1CCCCC1,-2,17,13,34*
Cc1ccc(S(=O)(=O)N2CCN(C(=O)CN3CCc4ccccc43)CC2)c(C)c1,0,-5,-1,16
O=C(Cn1c(=O)n(-c2ccc(F)cc2)c(=O)c2oc3ccccc3c21)N1CCOCC1,-2,-4,-1,3
O=C(Cc1ccccc1)NCC(=O)N1CCC2(CC1)NCCc1[nH]cnc12,-2,-6,-1,18
COc1cccc(NC(=O)Cn2c(C(F)(F)F)nc3ccccc32)c1,-2,2,-2,0
NC(=O)c1nc(-c2ccccn2)nc2c1[nH]c(=O)n2-c1ccc2c(c1)OCO2,3,-4,6,-154
Cn1ccc2ccn(CC(=O)NC3CCCCC3)c(=O)c21,1,4,2,7
CN(C)c1ccc(S(=O)(=O)N2CCCCC2)cc1NC(=O)COc1ccccc1,0,5,5,-2
CCOc1cccc(-c2noc(-c3nn(-c4cccc(C)c4)ccc3=O)n2)c1,8,9,-2,88*
Cc1c(C)n(-c2ccccc2)c2ncn(CC(=O)NC(C)c3ccccc3)c(=O)c12 (configuration not stated),6,20,8,20
Fc1ccc(-c2cn3c4ccccc4n(Cc4ccc(Cl)cc4)c3n2)cc1,0,-4,-53,62*
O=C(NCc1ccc2c(c1)OCO2)c1cc(-c2cc(Cl)ccc2O)n[nH]1,5,9,12,50*
COc1ccc(NC(=O)COc2ccc3ccc(=O)oc3c2)cc1,-2,2,3,5
CCn1cc(S(=O)(=O)NCc2cc(F)cc(F)c2)c2cccnc21,5,8,-17,48*
COc1ccc(-c2noc(-c3c(O)c4ccccc4[nH]c3=O)n2)cc1,1,0,2,0
CCC(=O)N1c2ccc(S(=O)(=O)CCC(=O)NCc3cccnc3)cc2CC1C (configuration not stated),-4,0,-4,-9
Cc1ccc(-c2c(NC(=O)c3cccs3)n(C)c3ccccc3c2=O)cc1,6,16,9,32*
COc1ccc(C2CCNc3ccccc3N2)cc1 (configuration not stated),-7,-5,-5,37*
CCCOc1ccc(/C(O)=C2\C(=O)C(=O)N(CCN(C)C)C2c2ccccc2)cc1 (configuration not stated),-1,0,1,1
O=C(c1cnc2ccccc2n1)N1CCC(S(=O)(=O)c2ccc(-c3ccco3)cc2)CC1,17,21,21,56*
Cc1noc(NS(=O)(=O)c2ccc(NC(=O)COc3ccc(N(C)C(=O)c4ccc(Cl)cc4)cc3)cc2)c1C,-3,16,-2,5
CC(=O)Nc1ccc(-c2cc(C(=O)NCCCN3CCOCC3)c3cc(C)ccc3n2)cc1,2,-2,4,-23
SMILES,UCHL1 block,USP10 block,USP7 block,USP8 inh
Cc1ccc2c(=O)c(C(=O)N3CCCC3)cn(CC(=O)Nc3ccc(C)c(F)c3)c2n1,-5,-4,-14,0
O=C(Cn1c(=O)n(CC2CCC(C(=O)NCCc3ccccc3)CC2)c(=O)c2ccccc21)Nc1ccccc1F (configuration not stated),-5,-2,-1,-7
O=c1oc2ccccc2cc1-c1nc(-c2ccc(Oc3ccccc3)cc2)cs1,9,0,70*,53*
CCN1C(=O)Cc2cc(NS(=O)(=O)c3ccccc3F)ccc21,3,3,4,14
Cc1cccc(CNC(=O)Cn2c(=O)c(C)nc3cc(C)c(C)cc32)c1,2,3,0,32*
CCCc1ccc(C(=O)[C@@H]2[C@@H](C(=O)c3cccs3)N3c4ccc(C)cc4C(C)=C[C@@H]3[C@@]23C(=O)Nc2ccccc23)cc1,1,38*,33*,67*
Cc1ccc(NC(=O)Cc2nnc(-c3cnccn3)o2)cc1Cl,-2,-2,-3,-1
Cn1cc(S(=O)(=O)Nc2ncn(Cc3cccc(Cl)c3)n2)cn1,0,-2,3,0
Cc1c(C(=O)OCC(=O)Nc2ccc3c(c2)OCO3)oc2ccc(Br)cc12,0,35*,3,-26
Cc1ccc(-c2noc3cc(O)ccc23)cc1,-8,-6,-8,-20
CCc1nc(SCC(=O)Nc2ccccc2Cl)c2oc3ccccc3c2n1,1,16,7,5
COc1cc(-c2ccccc2)c(O)c(O)c1-c1ccccc1,36*,67*,61*,73*
O=C(Cn1c(=O)[nH]c2c(-c3ccc(F)cc3)c[nH]c2c1=O)NCc1ccc(F)cc1,1,12,13,32*
O=S(=O)(Nc1ccc2[nH]ncc2c1)c1ccc(Cl)cc1F,4,1,-3,37*
O=C(CCCCCn1c(=O)[nH]c2ccccc2c1=O)NCCc1ccc(Cl)cc1,-1,1,1,48*
Cc1ccc2[nH]c3c(=O)n(Cc4cccnc4)cnc3c2c1,0,0,.,-3
COc1ccccc1S(=O)(=O)N1CC[C@@H]2CN(C)[C@@H]2C1,0,1,5,-1
Cc1cccc(CSCCNC(=O)CN2C(=O)c3cccc4cccc2c34)c1,-4,-1,-4,0
O=C(CN1CCOCC1)Nc1ccc(NC(=O)c2ccc(Cl)cc2)cc1,69*,1,-4,-6
COc1cccc(-c2cc(C(F)(F)F)c3c(-c4ccccc4)nn(-c4ccccc4)c3n2)c1,-5,-5,-2,-5
Cc1cccc(NC(=O)c2cccn2Cc2noc(C3CC3)n2)c1,2,1,-4,5
CC1(C(=O)NCc2ccc(F)cc2)Cn2nc(-c3ccco3)cc2C(=O)N1c1ccc2c(c1)OCCO2 (configuration not stated),7,12,-9,61*
COc1ccc(C)cc1NC(=O)Cc1csc(NC(=O)c2ccc(=O)[nH]c2)n1,-29,-3,-44,82*
O=C(Nc1ccc(Br)cc1)c1cc(=O)[nH]c2ccccc12,2,19,13,21
Cc1ccc2nc(-c3cccc(-c4nc5ccc(C)cc5[nH]4)n3)[nH]c2c1,-3,-11,5,55*
SMILES,UCHL1 block,USP10 block,USP7 block,USP8 inh
COC(=O)c1ccccc1NC(=O)c1ccc(S(=O)(=O)N2CCCC2)cc1,-4,7,0,2
Cc1cccc(N2C(=O)/C(=C\c3ccc4c(c3)OCCO4)c3ccccc3C2=O)c1,-4,-6,-17,88*
COc1ccc(C(=O)C(C)OC(=O)c2cccc(S(=O)(=O)Nc3cc([N+](=O)[O-])ccc3OC)c2)c(OC)c1 (configuration not stated),6,37*,17,20
CC(=O)C1=C(O)[C@]2(O)C(=O)c3c(c(C)c4ccc(C)c(O)c4c3O)C[C@H]2[C@@H](N)C1=O,66*,-9,58*,-42
Cc1sc2ncnc(OCC(=O)c3cc(F)ccc3F)c2c1C,-3,3,0,0
NC(=O)c1nc(-c2cccnc2)nc2c1[nH]c(=O)n2-c1ccc2c(c1)OCO2,1,25,7,53*
COc1ccc(OCC(=O)Nc2cc(F)c3nc(N4CCOCC4)ccc3c2)cc1,0,-7,4,6

# Source: PubChem BioAssay
